Only some compounds are listed: those with a hit (about 1.1% of all), similar ones and a draw of the others.
Mtb hypoxia inh – reduces hypoxia-regulated biosensor signal in M. tuberculosis; M. tuberculosis hypoxia-regulated fluorescent reporter, fluorescence; fluorescence inhibition, % (no concentration beside the values); AID 1159583; 0.1% of 300,000 active; in the data active = fluorescence inhibition mostly above about 23%, no sharp cut-off; inactive = mostly below about 17%
SSB-PriA inh – inhibitors of Klebsiella pneumoniae PriA binding to SSB C-terminal tail | AlphaScreen SSBct-PriA binding, biotinylated peptide | inhibition, % at 33 µM | 0.6% of 430,000 active; in the data active = inhibition mostly above about 37%, no sharp cut-off; inactive = mostly below about 20%;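 also: plate controls were negative control peptide for no effect and reference peptide for full effect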
ugtP null kill – growth inhibition of S. aureus ugtP deletion strain; S. aureus RN4220 ugtP deletion, OD600 growth, 16 h; growth inhibition, % (concentration not given with the values); 0.54% of 330,000 active; AID 1259309; in the data active = growth inhibition above about 68%;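 also: plate controls were untreated wells for no effect and antibiotic for full effect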
Sa RN4220 lethal – kills Staphylococcus aureus RN4220. S. aureus RN4220 growth, OD600, 16 h. 0.33% of 330,000 active. AID 1259311. inhibition, % (test concentration not listed); in the data active = inhibition above about 85%;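 also: plate controls were untreated cells for no effect and reference antibiotic for full effect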
Starred values were filed as active, the others as inactive; . = no result given; ! = a repeat was not active.

SMILES | Mtb hypoxia inh | SSB-PriA inh | ugtP null kill | Sa RN4220 lethal
CCc1ccc(OCc2nc3ccc(OC)cc3[nH]2)cc1 | . | -20 | . | .
N#CC(=NNc1ccc(OC(F)(F)F)cc1)C(N)=S | . | 22 | 87* | 82
COc1ccc(C(=O)/C=C2/C(=O)Nc3ccccc32)cc1OC | . | -2 | . | .
C#CCOc1cccc(-c2nnc(CC)o2)c1 | . | -18 | . | .
O=C(Cn1cnc(-c2ccc(F)cc2)cc1=O)NCc1cccnc1 | . | -5 | . | .
O=C(Nc1ccccc1Cl)c1cccs1 | . | -1 | -4 | 5
CCCCn1cnc2c(c(-c3ccccc3)c(-c3ccccc3)n2Cc2ccco2)c1=N | 11 | 7 | 0 | 1
c1ccc(C[n+]2sc(N(c3ccccc3)c3ccccc3)nc2-c2ccccc2)cc1 | . | 23 | . | .
N#CCSc1cccc2cccnc12 | . | 84* | . | .
COc1cc(CCc2ccccc2)c(C(=O)O)c(O)c1C/C=C(/C)CCC=C(C)C | -3 | -3 | 100* | 88*
O=C(Nc1ccc(F)cc1)Nc1csc2ccccc12 | 9 | 0 | 60 | 52
CC(=O)N1CCc2c(sc(NC(=O)Cc3ccc(F)cc3)c2C(N)=O)C1 | 0 | 0 | 11 | 6
O=C(NC1CCC(Oc2cnccn2)CC1)c1ccc(C(F)(F)F)nc1 (configuration not stated) | . | -32 | . | .
CCc1ccc(/C=C/C(=O)C2C(=O)c3ccccc3C2=O)cc1 | 4 | 4 | 97* | 100*
CC1(C)SC2C(NC(=O)C3(N)CCCCC3)C(=O)N2C1C(=O)O (configuration not stated) | 21 | -6 | 101* | 100*
Cc1nc(-n2nc(-c3ccco3)cc2NC(=O)/C=C\c2ccccc2)[nH]c(=O)c1C | . | 2 | . | .
CCc1ccc(S(=O)(=O)NCc2nn(CCN3CCCC3)c(=O)c3ccccc23)s1 | . | 44* | . | .
Cc1csc(NC(=O)c2cc(C)oc2C)n1 | . | -3 | -7 | -7
Cc1ncc(CO)c(C=NNC(=O)c2ccccc2Br)c1O | 6 | 7 | 6 | 3
O=C(C=Cc1cccc([N+](=O)[O-])c1)c1ccc([N+](=O)[O-])o1 | . | . | 100* | 100*
O=C(CN1NC(=C2CC2)C=CC1=O)Nc1nc(-c2ccccn2)cs1 | . | 31 | . | .
CCOc1ccc(S(=O)(=O)N2CCN(Cc3ccc4c(c3)OCO4)CC2)c(C)c1C | . | -9 | . | .
O=C(O)c1nc[nH]c1C(=O)O | . | 85* | . | .
NCc1ccnc(-c2ccccn2)n1 | . | 126* | . | .
COc1cnc(-c2ccccn2)nc1N1CCOCC1 | . | 156* | . | .
SMILES | Mtb hypoxia inh | SSB-PriA inh | ugtP null kill | Sa RN4220 lethal
COc1cc(/C=C/C(=O)NCCn2c(C)cc3ccccc32)cc(OC)c1OC | 2 | 48* | -6 | -10
COc1ccc2sc(-c3ccc(N(C)C)cc3)c(C#CC(C)(C)O)c2c1 | 2 | 34 | 4 | 4
COc1ccc2oc(C(=O)OCC(=O)NC3CCCC3)c(C)c2c1 | 3 | 1 | 10 | 4
O=C(COC(=O)c1ccc([N+](=O)[O-])o1)Nc1ccc(F)cc1 | 35* | 4 | 6 | 11
CSc1ccccc1C(=O)Nc1cc(C(=O)N2CCCC2)cn(C)c1=O | . | -7 | . | .
CN1CCN(c2cc(N3CCc4ccccc4C3)c(F)cc2[N+](=O)[O-])CC1 | -7 | 41* | -16 | -7
CCCC(=O)Nc1[nH]c(=S)c(C#N)c(-c2ccc(OC(=O)CCC)cc2)c1C#N | . | 97* | . | .
COc1ccccc1CNC(=O)Cc1cc(=O)[nH]c(SCc2ccccc2F)n1 | . | -11 | . | .
CN(C)CCCN(C(=O)/C=C/c1cccs1)c1nc2c(F)cccc2s1 | -2 | 1 | 1 | -4
Cc1ccnc2c(O)cccc12 | . | -1 | . | .
COc1cccc(CC(=O)Nc2nc3ccc4ccccc4c3s2)c1 | . | -17 | . | .
Cn1nc([N+](=O)[O-])nc1Sc1cccc2cccnc12 | -4 | 78* | 28 | 2
c1ccc(-c2sc3ccccc3c2-c2ccc(OCCN3CCCCC3)cc2)cc1 | 11 | 18 | 22 | -3
COc1ccc2oc(C(=O)Nc3nc(-c4ccccn4)cs3)c(C)c2c1 | 7 | 42* | -12 | 9
CC1(C)SC2C(NC(=O)Cc3ccccc3)C(=O)N2C1C(=O)O (configuration not stated) | 4 | . | 99* | 100*
CN1C=CC=C/C1=C(\C#N)c1nc2ccccc2[nH]1 | 5 | 6 | 9 | 5
CC(=O)NC(c1ccccc1)c1cc([N+](=O)[O-])c2cccnc2c1O (configuration not stated) | 4 | 44* | 33 | 34
CCc1ccc(OCC(=O)NNC(=O)CSc2nnc(-c3ccc(C)cc3)n2C)cc1 | 1 | -28 | 2 | 7
O=C(CSc1nnc(-c2ccccc2)o1)N1CCCCC1 | . | -3 | -2 | 3
O=C(c1csc(Nc2ccccc2)n1)N1CCN(c2ccccc2F)CC1 | . | 26* | . | .
CN(C)CCN(C(=O)CCc1ccccc1)c1nc2cc3c(cc2s1)OCCO3 | . | -6 | . | .
Cc1ccc(-c2cc(-c3ccc(C)cc3)[n+](-c3ccccc3)c(-c3ccc(C)cc3)c2)cc1 | . | 2 | 100* | 101*
CCCCCCCCCn1c2c(c(=N)c3c1CCC3)CCC2 | 24 | 3 | 101* | 100*
COc1cccc2cc(C(=O)NC[C@H]3CCCN3c3ccccc3)oc12 | . | 29* | . | .
COC[C@@](C)(O)CNC(=O)CCc1ccccc1Br | . | -2 | . | .
SMILES | Mtb hypoxia inh | SSB-PriA inh | ugtP null kill | Sa RN4220 lethal
COc1ccc(Cl)cc1C(=O)NNC(=S)NC(=O)c1cc(-c2ccc(Cl)cc2)nc2ccccc12 | . | -5 | 57 | 115*
COc1ccc(NC(=O)CSc2nccn2Cc2ccccc2)cc1 | -4 | 46* | 1 | 0
Cc1nnsc1C(=O)NCCn1ncc2c(N3CCN(Cc4ccccc4)CC3)ncnc21 | . | -4 | . | .
O=C(CCc1cccc(Cl)c1)NCC(O)c1ccc(C(F)(F)F)cc1 (configuration not stated) | . | -11 | . | .
COc1ccc(N(CCCN2C(=O)c3cccc4cccc(c34)C2=O)C(=O)c2cccs2)cc1 | 8 | 1 | 8 | 4
O=C(Nc1ccccc1F)c1cc(C2CCN(C(=O)c3c[nH]c(=O)c(Cl)c3)CC2)[nH]n1 | . | 98* | . | .

Screening results (PubChem)
